Data published in PubChem BioAssay.
Active and inactive are the calls of the source.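 How the source made its calls: active means mean inhibition over 43.08%, the solvent-only control mean plus 3 SD; inactive means the rest.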

What follows are compounds tested against Nuclear receptor coactivator 3 (Homo sapiens) (UniProt Q9Y6Q9) (assay: SRC3 coactivator transcriptional activity inhibitors, confirmation, cell-based, luminescence, quadruplicate (AID 588792;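 further: 0% = DMSO treated cells and 100% = gossypol at 36 µM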)). Details: HEK293 GAL4-SRC3 luciferase reporter, at 3.6 µM, stronger effect = higher value.
Sequence of Nuclear receptor coactivator 3 (Homo sapiens) (Q9Y6Q9 whole entry, looked up, the tested form may be a part): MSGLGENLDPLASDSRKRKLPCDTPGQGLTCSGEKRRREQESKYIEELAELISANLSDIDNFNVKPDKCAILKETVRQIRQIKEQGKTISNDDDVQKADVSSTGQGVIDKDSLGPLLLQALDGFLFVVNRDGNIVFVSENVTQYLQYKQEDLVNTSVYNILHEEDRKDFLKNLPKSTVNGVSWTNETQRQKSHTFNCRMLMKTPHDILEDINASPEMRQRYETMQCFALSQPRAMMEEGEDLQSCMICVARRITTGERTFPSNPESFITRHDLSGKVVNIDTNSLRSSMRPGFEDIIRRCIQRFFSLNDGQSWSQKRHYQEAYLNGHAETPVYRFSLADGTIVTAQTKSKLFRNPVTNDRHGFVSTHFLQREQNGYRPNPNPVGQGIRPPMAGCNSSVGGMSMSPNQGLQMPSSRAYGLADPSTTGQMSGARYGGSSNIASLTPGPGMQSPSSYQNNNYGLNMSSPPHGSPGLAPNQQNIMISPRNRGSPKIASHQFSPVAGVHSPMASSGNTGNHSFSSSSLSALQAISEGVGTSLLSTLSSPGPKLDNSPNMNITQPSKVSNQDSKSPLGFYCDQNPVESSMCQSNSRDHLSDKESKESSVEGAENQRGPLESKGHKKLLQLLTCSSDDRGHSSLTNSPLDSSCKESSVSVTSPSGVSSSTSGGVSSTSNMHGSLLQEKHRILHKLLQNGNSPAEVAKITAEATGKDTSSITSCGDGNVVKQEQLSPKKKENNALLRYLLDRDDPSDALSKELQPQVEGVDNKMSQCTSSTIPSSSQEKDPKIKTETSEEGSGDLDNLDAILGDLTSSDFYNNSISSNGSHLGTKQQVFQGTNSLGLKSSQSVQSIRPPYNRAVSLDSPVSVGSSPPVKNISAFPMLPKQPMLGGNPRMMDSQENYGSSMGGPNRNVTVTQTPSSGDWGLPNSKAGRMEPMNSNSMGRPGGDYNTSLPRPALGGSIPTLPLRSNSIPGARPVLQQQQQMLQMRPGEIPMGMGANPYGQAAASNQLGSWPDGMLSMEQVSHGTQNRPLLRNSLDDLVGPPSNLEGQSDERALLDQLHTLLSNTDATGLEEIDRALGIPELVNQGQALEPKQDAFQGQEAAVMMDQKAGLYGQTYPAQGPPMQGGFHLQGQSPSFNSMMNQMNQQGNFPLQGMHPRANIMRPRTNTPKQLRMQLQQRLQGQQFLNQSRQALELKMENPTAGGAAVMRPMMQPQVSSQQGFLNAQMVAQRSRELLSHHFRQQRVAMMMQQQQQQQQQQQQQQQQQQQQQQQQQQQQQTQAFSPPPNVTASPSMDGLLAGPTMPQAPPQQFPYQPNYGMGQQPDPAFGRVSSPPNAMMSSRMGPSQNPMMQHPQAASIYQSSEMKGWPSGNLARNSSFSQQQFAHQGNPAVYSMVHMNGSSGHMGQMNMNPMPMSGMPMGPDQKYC

SMILES | inhibition
CN1OC[C@@H]2CN(C(=O)c3ccc(-c4ccccc4)cc3)[C@H](c3ccc(-c4cccc(F)c4)cc3)C[C@@H]21 | -6.51% (inactive)
CCn1cc(C(=O)NCc2ccco2)c(=O)c2cc(S(=O)(=O)N3CCCCCC3)ccc21 | 20% (inactive)
CC(C)C[C@H](NC(=O)c1[nH]cnc1C(=O)N[C@@H](Cc1ccccc1)C(=O)OC(C)(C)C)C(=O)OC(C)(C)C | 13.6% (inactive)
Clc1ccc(-c2noc(CSc3nnc(-c4ccncc4)n3-c3ccccc3)n2)cc1 | 8.46% (inactive)
Cc1ccc(C)c(N2CCN(C(=O)C34CC5CC(C3)CC(n3nnc(C)n3)(C5)C4)CC2)c1 | 3.92% (inactive)
Cc1ccc(Cl)cc1N1CCN(C(c2ccc(C#N)cc2)c2nnnn2C2CCCC2)CC1 (stereo not given) | 1.29% (inactive)
C=C(C(=O)c1ccccc1)C(CC(=O)c1ccccc1)c1ccccc1 (stereo not given) | 25.9% (inactive)
O=C(Nc1ccc(N2CCN(c3ncccc3C(F)(F)F)CC2)nc1)c1cccs1 | -7.92% (inactive)
COc1cccc(NC(=O)CN(C)C(=O)/C=C/c2cn(-c3ccccc3)nc2-c2ccc(OC)c(OC)c2)c1 | 1.39% (inactive)
Cc1cc(C(C)(C)C)cc(C)c1Cn1c2[n+](c3ccc(C(F)(F)F)cc31)CCCCC2 | 11% (inactive)
COc1cccc2[nH]c(=O)c(-c3ccccc3)cc12 | -103% (inactive)
Cc1c(P(=S)(c2ccccc2)c2ccccc2)[n+]2ccccc2n1CCc1ccccc1 | 25.9% (inactive)
O=C(NCc1cccs1)C1CCCN(C(=O)Nc2ccc(F)cc2)C1 (stereo not given) | -1.07% (inactive)
CC(=O)c1c(C)[nH]c(C(=O)OCC(=O)Nc2ccc(C)cc2[N+](=O)[O-])c1C | 32.4% (inactive)
COC(=O)COc1cccc(NC(=O)c2cccs2)c1 | -1.66% (inactive)
COc1ccc(CCNC(=O)C(C)n2nc(C)c3c(C)n(-c4ccc(C)cc4)nc3c2=O)c(OC)c1 (stereo not given) | 7.11% (inactive)
O=c1[nH]oc2cc(Cl)ccc12 | 3.14% (inactive)
O=C(Nc1cc(C(=O)N2CCCC2)ccc1N1CCCC1)c1ccccc1F | 27.3% (inactive)
COc1cccc(/C=N/NC(=O)C(C)n2nc(C)c([N+](=O)[O-])c2C)c1O (stereo not given) | 10.2% (inactive)
Cc1ccc(N=Nc2ccc3ccccc3c2O)cc1 | 30.8% (inactive)

SMILES | inhibition
CC(=NNC(=O)c1ccncc1)c1ccc2ccccc2c1O | 45.1% (active)
Cc1cccc(C2(c3cccc(C)c3)CC2C(=O)Nc2ccc([N+](=O)[O-])cc2O)c1 (stereo not given) | 7.2% (inactive)
CSCc1cc(N(C)c2ccccc2)nc(-c2ccccn2)n1 | -19.7% (inactive)
COc1ccc(OC)c(NC(=O)c2cccc(N3C(=O)C4C5C=CC(C6CC56)C4C3=O)c2)c1 (stereo not given) | -11.6% (inactive)
CCCC(=O)NC(c1ccc(OC)cc1)c1ccc2cccnc2c1O (stereo not given) | 57.7% (active)
CCOC(=O)Cc1[nH]nc2c1C(c1cccc(OC)c1OC)C(C#N)=C(N)O2 (stereo not given) | -9.29% (inactive)
Cn1c(SCC(=O)Nc2ccc(Cl)cc2)nc(O)cc1=O | -1.75% (inactive)
O=C(N/N=C/c1cc(Br)ccc1O)c1cccc(N2CCCC2=O)c1 | 1.45% (inactive)
Cc1nc2cc(F)ccc2n1C1CCN(S(=O)(=O)c2ccccc2)CC1 | 14.1% (inactive)
O=C1C=CC(=O)N1CCNc1ncc(C(F)(F)F)cc1Cl | 7.05% (inactive)
O=c1[nH]c(=O)n([C@H]2C[C@H](O)[C@@H](CO)O2)cc1Br | 14.7% (inactive)
CC(=O)Nc1ccc(S(=O)(=O)Oc2ccccc2N2CCCCC2)cc1 | -3.48% (inactive)
COc1ccc(S(=O)(=O)NCc2ccncc2)cc1NC(=O)c1ccc(Cl)cc1 | 14.2% (inactive)
Cc1ccc(/C=C/C(O)=C2/C(=O)N(C)C3(C)CC2c2ccccc2O3)cc1 (stereo not given) | 20.3% (inactive)
CCc1ccc(NC(=O)c2cnc(N3CCN(c4ccccn4)CC3)c3ccccc23)cc1 | 18.1% (inactive)
Cn1nnnc1Sc1ncnc2scc(-c3ccccc3)c12 | -4.36% (inactive)
CC(=O)c1ccc(N2CCN(C(=O)c3nn(Cc4ccccc4)c(=O)c4ccccc34)CC2)cc1 | 13.9% (inactive)
O=C(NC(=S)NNC(=O)c1ccccc1O)c1ccc(F)cc1 | 19% (inactive)
O=C(Nc1nc2ccccc2s1)C1c2ccccc2Oc2ccccc21 | 39.2% (inactive)
COC(=O)c1ccc2c(c1)C(C)(C)C(/C=C/c1ccccc1O)=[N+]2C | 58.6% (active)
